Inconclusive results are not listed. Calls of active or inactive are those of the source. How the source made its calls: active means hit-call score of the fitted dose curve at least 0.9, where 1 is the maximum; inconclusive means response in the unintended direction; inactive means score below 0.9.

A short description of this test: ATG_M_61_EcoTox2: Attagene TRANS-FACTORIAL EcoTox-2 HepG2 Assay for M61 Transcription Factor (Internal Marker). As to the method: ATG_EcoTox2 is a cell-based, multiplexed assay created by modifying the existing Attagene TRANS-FACTORIAL system to include a panel of nuclear receptors from some or all the following species: human (Homo sapiens), african clawed frog (Xenopus laevis), rainbow trout (Oncorhynchus mykiss), japanese medaka (Oryzias latipes), and zebrafish (Danio rerio). The ECOTOX2-FACTORIAL format uses HepG2, a human liver cell line, with measurements taken at 24 hours after chemical dosing in a 24-well plate. ATG_M_61_EcoTox2 is one of 29 assay components calculated in the ATG_EcoTox2 assay. It is designed to make measurements of mRNA induction, a form of inducible reporter, as detected with fluorescence intensity signals by Reverse transcription polymerase chain reaction (RT-PCR) and Capillary electrophoresis technology.The assay endpoint ATG_M_61_EcoTox2 was analyzed in the positive analysis fitting direction relative to DMSO as the negative control and baseline of activity. Using a type of inducible reporter, measures of mRNA for gain-of-signal activity can be used to understand the background control at the transcription factor-level as they relate to the gene. Furthermore, this assay endpoint can be referred to as a secondary readout, because this assay has produced multiple assay endpoints where this one serves a background control function. To generalize the intended target to other relatable targets, this assay endpoint is annotated to the background measurement intended target family, where the subfamily is internal marker.
Human liver HepG2 cells are transiently transfected with multiple reporter transcription units (MRTUs) in 6-well plates using FuGene 6 reagent (Roche; 3 ml FuGene/1 mg DNA). The MRTU constructs are regulated by a cis-regulating element (promoter). Each RTU expresses a GAL4-UAS that regulates the transcription of a nearby target reporter gene sequence. A major difference between the CIS and TRANS system is that in CIS activities of endogenous TFs are measured, whereas the TRANS assay evaluates changes in activities of exogenous, chimeric NR-Gal4 proteins. […] At the end of 24 hour incubation, total RNA was isolated using TriZol reagent (Invitrogen). The isolated RNA is then reverse-transcribed using oligo(dT) primer and Mo-MLV reverse transcriptase (Invitrogen) with DNAse I (Ambion) treatment for 30 min. The one-tenth of the produced cDNA was amplified by PCR using Taq DNA polymerase (Invitrogen) and two reporter sequence-specific primers. The PCR products were fluorescently labeled by primer extension with 6-arboxyfluorescein (6-FAM) 5'-labeled reporter sequence-specific primer (2 min at 95 C, 20 s at 68 C and 10 min at 72 C) and these products were digested with 5U of HpaI (New England Biolabs) for 2h at 37 C. The fragments were purified using Qiaquick PCR columns (Qiagen), analyzed on an ABI 3130xL genetic analyzer (Applied Biosystems) with peak positions identified by using a set of X-rhodamine (ROX)-labeled MapMarker1000 molecular weight standards (BioVentures). The raw capillary electrophoresis data was processed using Attagraph software (Attagene).
As to `Cc1cccc(Nc2cc(Cl)nc(SCC(=O)O)n2)c1C`, the result was inactive.
`CC(C)OC(=O)C(C)(C)Oc1ccc(C(=O)c2ccc(Cl)cc2)cc1`: the call was inactive.
For `C=C(c1ccc(C(=O)O)cc1)c1cc2c(cc1C)C(C)(C)CCC2(C)C`, the compound was classed as inactive.
As for `Cc1c(C)c2c(c(C)c1O)CCC(C)(COc1ccc(CC3SC(=O)NC3=O)cc1)O2` (stereo unspecified), the result was inactive.
As for `CC(C)(Oc1ccc(CCNC(=O)c2ccc(Cl)cc2)cc1)C(=O)O`, the outcome was inactive.
`Cc1nc(-c2ccc(C(F)(F)F)cc2)sc1C(=O)NCc1ccc(OC(C)(C)C(=O)O)cc1`: the compound was called inactive.
Regarding `CC(C)(Oc1ccc(C2CC2(Cl)Cl)cc1)C(=O)O` (stereo unspecified), the outcome was inactive.
On to `CC(c1cc2ccccc2s1)N(O)C(N)=O` (stereo unspecified), for which the call was inactive.
The value for `CN(CCOc1ccc(CC2SC(=O)NC2=O)cc1)c1ccccn1` (stereo unspecified) was “inactive”; that for `CC(C)(Oc1ccc(Cl)cc1)C(=O)O` was “inactive”; that for `C[C@]12C=CC(=O)C=C1CC[C@@H]1[C@@H]2C(=O)C[C@@]2(C)[C@H]1CC[C@]2(O)C(=O)CO` was “inactive”.
